Source: PubChem
Compounds with a hit are over-represented: about 2.3% of the library has one in this group of screens.
AmpC inh no detg: qHTS Inhibitors of AmpC Beta-Lactamase (assay without detergent) | P00811 | AmpC nitrocefin hydrolysis, absorbance 480 nm, 0.0001% Triton | Potency, µM (series often up to 57.1 µM), for the others: at the highest dose activity change, negative = inhibition, usual class: inhibitors | 330,000 tested, 0.52% active | AID 485341, 2010;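 note: plate controls were no compound for no effect and no enzyme for full effect; nearly all actives have a fitted effect of over 20% in size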
Target sequence (P00811 whole entry, looked up): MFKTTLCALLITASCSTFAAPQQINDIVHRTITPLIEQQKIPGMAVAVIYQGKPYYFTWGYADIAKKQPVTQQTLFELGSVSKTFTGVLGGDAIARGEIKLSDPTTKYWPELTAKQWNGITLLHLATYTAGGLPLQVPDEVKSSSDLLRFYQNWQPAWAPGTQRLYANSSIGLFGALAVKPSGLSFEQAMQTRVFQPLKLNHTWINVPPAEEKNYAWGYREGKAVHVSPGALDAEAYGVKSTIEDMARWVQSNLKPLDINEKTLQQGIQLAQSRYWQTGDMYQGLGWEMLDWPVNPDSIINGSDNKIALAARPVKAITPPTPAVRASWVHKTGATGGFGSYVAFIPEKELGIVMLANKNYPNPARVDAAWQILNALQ
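20 mM phosphate pH 7.0 + 0.01% (detergent screen) or 0.0001% Triton X-100; 5.3 nM AmpC reagent; cpd preinc 15 min RT; nitrocefin (800 uM stock) to start; A480 q20 s × 4 min; Activity was normalised to no-enzyme and no-compound control wells.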
AMA1 RON2 block: qHTS for Inhibitors of AMA1-RON; Towards Development of Antimalarial Drug Lead: Primary Screen | AlphaScreen AMA1-biotinylated RON2 peptide binding | Potency, µM (top dose mostly 58.2 µM), inactives show top-dose activity change, negative = inhibition, hits mostly inhibitors | 360,000 tested, 0.2% active | Plasmodium falciparum AMA1 (3D7) - RON2 peptide interaction;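 note: 0% = vehicle wells and -100% = peptide control; nearly all actives have a fitted effect of over 45% in size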
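AMA1 (3D7) with his tag at 25 nM final met compounds first, then biotinylated RON2 peptide at 25 nM; detection used donor plus acceptor beads, 10 µg/mL apiece, read by AlphaScreen after 30 min at room temperature.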
AmpC detergent: qHTS Inhibitors of AmpC Beta-Lactamase (assay with detergent); Potency, µM (series often up to 114 µM), inactives show at the top dose activity change, negative = inhibition, hits mostly inhibitors; P00811; 370,000 tested, 0.041% active; AmpC hydrolysis of nitrocefin, absorbance 480 nm, 0.01% Triton;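 note: 0% = no-compound wells and -100% = no-enzyme wells; nearly all actives have a fitted effect of over 25% in size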
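AmpC (5.3 nM in the dispensed reagent) in 20 mM phosphate pH 7.0 with 0.01% (detergent screen) or 0.0001% Triton X-100 was preincubated with compounds for 15 min at room temperature. Nitrocefin was then added from an 800 uM solution, and hydrolysis was followed at 480 nm.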
Lassa entry inh: qHTS for Inhibitors of binding or entry into cells for Lassa Virus; Lassa virus pseudotype entry inhibition, cell reporter; 300,000 tested, 1.2% active; Potency, µM (highest dose often 37.9 µM), for inactives: at the top dose activity change, negative = inhibition, usual class: inhibitors; calls by dose curve; tested in HEK293 cells; note: nearly all actives have a fitted effect of over 50% in size
MARV entry inh: qHTS for inhibitors of binding or entry into cells for Marburg Virus; Marburg virus pseudotyped entry inhibition, cell reporter; Potency, µM (doses to about 37.8 µM), for the others: at the highest dose activity change, negative = inhibition, usual class: inhibitors; 300,000 tested, 1.8% active; calls by dose curve; tested in HEK293 cells
Starred values were filed as active, the others as inactive; ? = inconclusive; nt = no result given; ! = not active in a repeat; [ ] = another dose, or the depositor's remark. Unless noted, calls come from the whole dose curve; as a rule, active = well fitted curve in the direction sought with a large enough effect; inconclusive = small, poorly fitted or top-dose-only effect, or another doubt; inactive = no such curve, though single readings can be large; an effect the other way counts as inactive or inconclusive. Unless noted, % is set by controls: 0 for no effect and ±100 for the full control effect; potency is the fitted concentration of half-maximal effect.

SMILES | AmpC inh no detg | AMA1 RON2 block | AmpC detergent | Lassa entry inh | MARV entry inh
COc1ccc(S(=O)(=O)NCc2ccc3c(c2)CCN3C(=O)c2ccc(C)cc2)cc1Cl | nt | nt | 12% | ? | nt
CCCCC[C@H]1C[C@@H](CC#CCN2CCOCC2)C(=O)O1 | nt | nt | nt | nt | 10%
COc1nc(N)c(S(=O)(=O)c2ccccc2C)cc1C#N | 0.16µM* | -2% | 6% | 12% | ?
COc1ccc(C(C(=O)NC(C)(C)C)N(CCO)C(=O)CCC(=O)Nc2cc(C)on2)cc1 (configuration not stated) | 0% | 19% | -4% | ? | 8%[46.1 µM]
O=C(Nc1ccc(F)cc1F)c1ccc(-n2cnc3cccnc32)cc1 | nt | nt | 21% | -5%[46.1 µM] | nt
COc1ccc(-c2noc(CSc3nnc(C)n3-c3ccc(C)cc3)n2)cc1 | nt | nt | 5% | ? | -4%[46.1 µM]
COC(=O)C[C@H]1c2ccccc2[C@@H]2C(=C[C@@H](C)[C@H]3C(=O)NC(=O)[C@H]32)N1C(=O)OC | nt | nt | nt | nt | 3%[14.2 µM]
COc1ccc(C(C(=O)NC(C)(C)C)N(CCc2ccccc2)C(=O)CCC(=O)Nc2cc(C)on2)cc1 (configuration not stated) | 110% | -9% | 0% | -4% | 8.9µM*
O=C(NCc1cccc(Br)c1)c1ccc(-n2cnc3cccnc32)cc1 | nt | nt | -7% | ? | nt
CCOC(=O)c1c(NC(=S)N2CCN(C)CC2)sc(C)c1-c1ccccc1 | 138% | 57% | ? | 8.9µM* | ?
Cc1ccc(-c2n[nH]c(=S)n2/N=C/c2c(C)nn(-c3ccccc3)c2C)cc1 | -1% | 16% | ? | ? | ?
FC(F)Sc1ccc(NC(=S)NC(c2ccccc2)c2ccccc2)cc1 | 18µM* | 93% | 10% | ? | 18µM*
O=C(Nc1ccc(F)cc1)N(Cc1ccco1)Cc1cc2cc3c(cc2[nH]c1=O)OCO3 | -36% | -5% | 0% | -5% | 18µM*
CC(=O)N1CCN([C@@H]2c3cccc4cccc(c34)[C@H]2NS(=O)(=O)c2ccccc2)CC1 | nt | nt | nt | nt | -7%
COc1ccc(OC)c(CNC(=O)C2CCN(c3nc4ccccc4nc3C(F)(F)F)CC2)c1 | nt | nt | 4% | 0%[46.1 µM] | nt
Cc1cc(N2CCN(S(=O)(=O)c3ccc(Cl)cc3)CC2)c2ccccc2n1 | 66% | -19% | -3% | 16µM* | ?
O=C(NC(CC1=CCCCC1)c1ccc2ccccc2c1)C(F)(F)F (configuration not stated) | nt | nt | nt | nt | -17%[14.2 µM]
COc1ccc(-c2nc3c(c4c2C[C@H](c2ccccc2)OC4)CN(S(=O)(=O)c2ccc(NC(C)=O)cc2)CC3)c(C)c1 | nt | nt | nt | ? | -6%[14.2 µM]
COc1ccc(Cc2[nH]n3c(=O)cc(C(C)C)nc3c2-c2ccccc2)cc1 | -36% | 70% | -1% | ? | 13µM*
Cc1ccc(-n2c(C3CC3c3ccc(Cl)cc3)n[nH]c2=S)cc1 (configuration not stated) | -20% | 48% | 2% | -7% | 3%
CCCCN(CC)CCCNC(=S)Nc1ccc2nc(N3CCN(C)CC3)cc(C)c2c1 | 22% | -9% | -10% | ? | 2.5µM*
O=C(NCc1cccs1)c1ccc2ccccc2n1 | -44% | 4% | -4% | 6.5µM* | 5%
N#Cc1cc([N+](=O)[O-])c2sc(C(N)=O)[n+]([O-])c2c1 | nt | nt | nt | ? | -22%
CN(C(=O)COC(=O)c1ccccc1SCC(=O)N1CCCC1)C1CCS(=O)(=O)C1 (configuration not stated) | -12% | 5% | -2% | 0% | -4%
Cc1ccc2[nH]c(=O)c3cc(C(=O)NCc4cccc(Cl)c4)sc3c2c1 | nt | nt | -10% | nt | 1%[46.1 µM]
CCc1ccc(NC(=O)N2CCN(c3nnc(C)c4c(C)n(-c5ccc(Cl)cc5)nc34)CC2)cc1 | nt | nt | -4% | ? | nt
CCCCCCc1cc2cc(C(=O)Nc3ccccc3)c(=O)oc2cc1O | -31% | -4% | ? | 3.5µM* | 2µM*
CC[C@@H](C)[C@H]1O[C@]2(CC[C@H]1C)C[C@@H]1C[C@@H](CC=C(C)[C@@H](O[C@H]3C[C@H](OC)[C@@H](O[C@H]4C[C@H](OC)[C@@H](O)[C@H](C)O4)[C@H](C)O3)[C@@H](C)C=CC=C3CO[C@@H]4[C@H](O)C(C)=C[C@@H](C(=O)O1)[C@]34O)O2 | nt | nt | nt | 2.6µM* | 10µM*
